Source: PubChem BioAssay (Broad Institute)
Compounds with a hit are over-represented: about 3.1% of the library has one in this group of screens.
MITF TRPM1 HTS = MITF TRPM1 promoter activation in melanoma cells. 300,000 tested, 0.75% active. activation, % at 12.5 µM. SK-MEL-5 TRPM1-promoter luciferase, 24 h; % of positive control, neutral wells = 0;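 active means mean activation of at least 80% with every replicate also reaching 80%; inconclusive means mean reaches 80% but some replicate falls short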;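 further: 0% = neutral control wells and 100% = parthenolide positive control wells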
Wnt act = activates Wnt/beta-catenin signaling in a reporter cell assay; activator, plate reader; activation, % at 9.35 µM; 300,000 tested, 1.2% active; AID 743398; in the data active means activation above about 30%, passing the limit was not always enough; inconclusive means no clear call, values can overlap the other calls;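 further: 0% = neutral control wells and 100% = positive control wells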
Rtt109 HAT inh = inhibitors of Candida albicans Rtt109/Vps75 histone acetyltransferase. purified Rtt109/Vps75, ThioGlo CoA-SH fluorescence, 4 h. Q5AAJ8. inhibition, % at 34.9 µM. AID 540336. 330,000 tested, 0.16% active;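 active means inhibition of at least 50% in every replicate; inconclusive means best replicate reaches 50% inhibition but some replicates fall short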
Target sequence (Q5AAJ8 whole entry, looked up): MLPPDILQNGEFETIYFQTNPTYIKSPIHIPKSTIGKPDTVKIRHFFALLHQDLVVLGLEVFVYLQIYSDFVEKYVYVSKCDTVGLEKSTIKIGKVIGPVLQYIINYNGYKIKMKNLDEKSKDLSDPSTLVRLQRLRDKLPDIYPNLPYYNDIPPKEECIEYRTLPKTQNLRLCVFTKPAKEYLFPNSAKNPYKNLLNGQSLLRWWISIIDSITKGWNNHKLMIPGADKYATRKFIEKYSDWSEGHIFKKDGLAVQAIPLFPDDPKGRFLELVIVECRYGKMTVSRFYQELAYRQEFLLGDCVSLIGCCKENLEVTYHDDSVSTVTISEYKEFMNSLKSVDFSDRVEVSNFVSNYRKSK
C2C12 statin = protects C2C12 myotubes from simvastatin toxicity. ATP luminescence, 48 h; scaled: DMSO 0, geranylgeraniol control 100. rescue of ATP level, % at 7.49 µM. 330,000 tested, 0.78% active;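 active means mean ATP rescue above about 67%, or every replicate alone reaching that limit, limit read from the data, passing the limit was not always enough; inconclusive means no clear call, values can overlap the other calls; inactive means mean under the limit and some replicate under it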;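 further: myotubes were challenged with 10 µM simvastatin during compound exposure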
esBAF inh = SWI/SNF esBAF complex inhibition | 350,000 tested, 2% active | mouse ES cells, Bmi1-luciferase knock-in reporter, 24 h; 100% = twice the neutral-well signal | reporter increase, % at 12.5 µM; in the data active means activation above about 40%; inconclusive means no clear call, values can overlap the other calls;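 further: 0% = median of the plate's neutral control wells and 100% = double that signal; a rise in the Bmi1 reporter signal indicates esBAF inhibition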
The depositor's hits bear a star; ? = inconclusive; . = no result given.

SMILES	MITF TRPM1 HTS	Wnt act	Rtt109 HAT inh	C2C12 statin	esBAF inh
O=[N+]([O-])c1ccccc1OCCCn1cnc2ccccc21	104*	16	3	-4	65*
O=C(/C=C/c1ccc2c(c1)OCO2)c1ccc(F)cc1	62	27	-3	5	31
COc1ccc(/C=N/Nc2nccnc2Cl)c(OC)c1	88*	.	24	.	.
O=C(NCC1CCCO1)c1cc(-c2ccc(Cl)cc2Cl)on1 (stereo not given)	.	37*	1	5	8
COc1ccc(-c2cc(C(=O)N3CCCCCC3)no2)cc1OC	.	17	-4	6	71*
COc1ccc(C(C#N)=Cc2cc(OC)c(OC)c(OC)c2)cc1	.	-8	.	.	.
CC=Cc1ccc2n(c1=O)C[C@H]1[C@H](CO)[C@@H](C(=O)NCC)[C@@H]2N1Cc1nccs1 (mixture of isomers)	.	.	.	-5	-1
C(=NOCCc1ccccc1)c1ccccn1	46	7	-8	-12	95*
Cc1cccc(NC(=S)NC2CC3C=CC2C3)c1 (stereo not given)	7	-4	1	100*	10
CCC(Sc1nc2n[nH]c(C)c2c(=N)n1-c1ccc(C)c(Cl)c1)C(=O)N1CCOCC1 (stereo not given)	12	3	-3	96*	3
CC(C)NC(=O)N(C)C[C@@H]1Oc2cc(C#C[C@H](C)O)ccc2S(=O)(=O)N([C@@H](C)CO)C[C@@H]1C	.	.	.	-5	-1
O=C(NCC1CCCO1)c1cccc2ccccc12 (stereo not given)	-7	1	-3	3	2
CCOc1ccc(/C=N/NC(=S)NC2CC3CC2C2C=CCC32)cc1 (stereo not given)	.	4	6	.	.
OC1(c2cccc(C(F)(F)F)c2)CCN(c2ccc(-c3ccccc3)nn2)CC1	67	-2	-8	-50	67*
CO[C@@H]1CN(C)C(=O)c2ccc(NC(=O)Nc3cc(Cl)cc(Cl)c3)cc2OC[C@H](C)NC[C@@H]1C	.	.	.	-68	-1
O=C(N[C@@H]1CC[C@H](CCn2cc(C3(O)CCCC3)nn2)O[C@@H]1CO)c1ccccc1F	.	.	.	-5	6
Cc1ccc(CN2CCN(C(=O)C3CCCO3)CC2)cc1 (stereo not given)	-10	.	3	1	5
Cc1ccc(NC(=O)C(=O)NCc2ccccn2)cc1	85*	20	-1	.	.
COc1cccc2sc(Nc3nc4ccc(NC(C)=O)cc4s3)nc12	-7	8	-2	2	48*
O=C(C[C@@H]1CC[C@@H](NC(=O)CN2CCOCC2)[C@H](CO)O1)NCCc1ccccc1	.	.	.	-5	1
OCCNCc1ccc(OCc2ccc(Cl)cc2Cl)cc1	24	34*	19	-18	18
C[C@H](CO)N1C[C@H](C)[C@H](CN(C)C(=O)c2ccc(F)cc2)OCc2ccccc2-c2c(n(C)c3ccccc23)C1=O	.	.	.	-20	-6
COC(=O)c1ccc(O)cc1	-3	-3	-3	8	2
CN(C)/N=C/C=C1\CC/C(=C\c2ccc(Br)cc2)C1=O	19	-1	-9	-1	20
O=C(COc1ccc2c(c1)CCC2)NCc1ccccc1	15	2	8	.	.
SMILES	MITF TRPM1 HTS	Wnt act	Rtt109 HAT inh	C2C12 statin	esBAF inh
O=C(O)c1cc(-c2ccc(-c3c(-c4ccc5c(c4)OCO5)noc3-c3ccsc3)cc2)nc2ccccc12	97*	22	16	5	68*
CC#CCN(CC#CC)S(=O)(=O)c1ccc(-n2cnnn2)c(OC)c1	12	-1	54*	-13	-1
CO[C@@H]1CN(C)C(=O)c2cc(NC(=O)NC3CCCCC3)ccc2OC[C@H](C)N(CCc2ccccc2)C[C@H]1C	.	.	.	-105	3
Cc1ccc(S(=O)(=O)c2c(CO)c(-c3ccccc3)nn2C)cc1	-16	-1	3	.	.
C/C(=N\NC(=O)c1cc2c(s1)CCC(C)C2)c1ccc[nH]1 (stereo not given)	104*	?	-4	0	28
O=S(=O)(c1ccccc1)n1ccc(-c2cnc(-c3ccccc3)s2)n1	98*	45*	-3	.	.
CC(=O)Nc1ccc(-c2nc3cc(Cl)ccc3o2)cc1	.	18	5	-7	7
O=C(NCCN1C(=O)C2C3C=CC(C3)C2C1=O)Nc1ccc(Br)cc1 (stereo not given)	67	37*	-4	-24	62*
O=C(Nc1ccccc1)OCC1CCCO1 (stereo not given)	36	0	-3	-7	35
Fc1ccc2cc(-c3ccccc3F)ncc2c1	57	?	-8	-2	63*
Oc1ccccc1-c1cc(-c2ccco2)[nH]n1	44	.	-3	-12	62*
C=CCn1c(C)cc(-c2csc(NC(=O)C3=COCCO3)n2)c1C	120*	-14	6	-3	.
COc1ccc(C(=O)COC(=O)c2cccs2)cc1	63	54*	-2	-4	68*
CCCNC(=O)Nc1ccc2c(c1)C(=O)N(C)C[C@H](OC)[C@@H](C)CN(CCC(F)(F)F)[C@@H](C)CO2	.	.	.	-4	9
C[C@@H]1CN([C@@H](C)CO)C(=O)c2cc(-c3cccc(C#N)c3)cnc2O[C@H]1CN(C)C(=O)C1CCC1	.	.	.	28	-6
C[C@@H]1CN([C@H](C)CO)C(=O)c2cccc(NC(=O)c3nc4ccccc4s3)c2O[C@@H]1CN(C)Cc1ccncc1	.	.	.	5	9
CO[C@@H]1CN(C)C(=O)c2cc(NC(=O)c3cccc(Oc4ccccc4)c3)ccc2OC[C@H](C)NC[C@H]1C	.	.	.	-77	-7
Cc1ccc(-c2cc(N)n(-c3ccc(C)cc3)n2)cc1	87*	.	0	112*	47*
COc1ccc(Cn2c(C3CC3)nc3ccc(NC(=O)C4CC4)cc3c2=O)cc1	118*	17	1	.	67*
C/C(=N/NC(=O)c1ccc2c(c1)OCO2)c1cccc([N+](=O)[O-])c1	126*	-2	6	-4	31
CC(=O)Nc1ccc2c(c1)C(=Nc1cccc(C)c1)c1ccccc1-2	8	34*	-3	-2	18
O=C(COn1nnc2ccccc21)NCC1CCCCC1	.	36*	-4	.	53*
CO[C@@H]1CN(C)C(=O)c2cc(C#N)ccc2OC[C@H]2O[C@@H](CC[C@H]2OC)CCN(C)C(=O)[C@H]1C	.	.	.	-1	1
CNC(=S)N/N=C/c1ccc(N(C)C)cc1	.	48*	-11	.	.
C/C=C/c1ccc2c(c1)O[C@@H](CN(C)C(=O)NC(C)C)[C@@H](C)CN([C@H](C)CO)S2(=O)=O	.	.	.	-7	-3
O=C(Nc1ccccc1Cl)c1ccc(C(=O)Nc2ccccc2Cl)cc1	-6	-2	-1	.	.
COC(=O)c1ccc2c(=O)[nH]c(CSc3nc(-c4ccc(F)cc4)cs3)nc2c1	-7	0	-2	.	.
